Bioassay records deposited in PubChem BioAssay by several laboratories.
TIM10 inh: inhibits growth of TIM10 yeast strain. S. cerevisiae TIM10 strain growth, BacTiter-Glo luminescence, 24 h. 330,000 tested, 1.4% active. inhibition, % at 10 µM;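 active means inhibition of 40% or more at the single tested concentration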;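 further: wild-type TIM10 isogenic control strain grown at permissive 25 °C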
tim10-1 inh: inhibits growth of tim10-1 mutant yeast | S. cerevisiae tim10-1 ts strain growth, BacTiter-Glo, 24 h | inhibition, % at 20 µM | 330,000 tested, 2.2% active | AID 463190;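 active means inhibition of at least 40%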;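 further: mutant grown at 25 °C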
tim23-1 inh: growth inhibitors of tim23-1 mutant yeast; S. cerevisiae tim23-1 growth, BacTiter-Glo luminescence, 24 h; inhibition, % at 20 µM; 330,000 tested, 1.3% active;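 active means growth inhibition of the mutant yeast at or above 50%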;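 further: temperature-sensitive mutant grown at 25 °C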
PfHsp90 yeast 2: growth inhibition of yeast expressing Plasmodium Hsp90; 310,000 tested, 0.32% active; S. cerevisiae expressing PfHsp90, BacTiter-Glo ATP, 48 h; yeast lacking PDR1 and PDR3 efflux regulators; AID 504621; inhibition, % at 9.4 µM;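 active means every replicate shows inhibition above about 80%, whatever the replicate mean, limit read from the data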
SKKanGAS inh: blocks kanamycin growth of S. pyogenes SKKanGAS strain; BacTiter-Glo, 6 h; inhibition, % at 7.5 µM; 300,000 tested, 1.3% active; AID 1662;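 active means mean replicate score, as percent of positive control median, at least 50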;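 further: strain carries kanamycin resistance gene driven by streptokinase promoter and grows in 40 µg/ml kanamycin; loss of luminescence reflects streptokinase promoter inhibition or plain growth inhibition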
tim10-1 conf: tim10-1 yeast growth inhibition, confirmed; inhibition, % at 20 µM; AID 463213; 7,400 tested, 56% active; S. cerevisiae tim10-1 ts strain growth, BacTiter-Glo, 24 h; shares compounds with tim10-1 inh;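 active means inhibition of yeast growth at or above a set limit in either of two repeat tests at 20 µM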;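 further: tim10-1 mutant grown at permissive 25 °C to find synthetic lethal compounds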
tim10 confirm: confirmation of TIM10 yeast growth inhibitors | inhibition, % at 10 µM | S. cerevisiae tim10 strain growth, BacTiter-Glo luminescence, 24 h | shares compounds with TIM10 inh | 4,600 tested, 63% active;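 active means inhibition of yeast growth at or above a set limit in either of two replicates at 10 µM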; further: this counterscreen used the strain with wild-type TIM10
Each line names hits and unclear results; the compound was inactive in the other large screens (follow-up assays come after a bar, where shown). A selection: hits, their analogues and other compounds. The true share with any hit is near 4.4%.

CCOc1ccc(NC(=S)NCCCc2ccccc2)cc1	none (no result: PfHsp90 yeast 2)
COc1ccc(CNC(=O)c2cccc(NC(=O)CC3SC(N4CCCCC4)=NC3=O)c2)cc1 (stereo not drawn)	none (no result: SKKanGAS inh)
CCN1/C(=C/c2ccc3cc(C)ccc3[n+]2CC)Sc2ccccc21	TIM10 inh 66, tim10-1 inh 65, PfHsp90 yeast 2 92 (no result: SKKanGAS inh) | tim10-1 conf 45 | tim10 confirm 75
COCC(C)n1c(SCC(=O)N2CCc3ccccc3C2)nc2ccccc2c1=O (stereo not drawn)	none
O=[N+]([O-])c1cccnc1N1CCC(c2cc(-c3ccc(Cl)cc3)n[nH]2)CC1	TIM10 inh 48.9, tim10-1 inh 42.8, SKKanGAS inh 73.2 | tim10-1 conf 37.0 | tim10 confirm 46.5
Cc1ccc(-c2cc3c(N=O)c4ccccc4c-3n[nH]2)cc1	TIM10 inh 44, tim10-1 inh 43 | tim10-1 conf inactive | tim10 confirm 29
Cc1nc(NC(=O)C2CC2)sc1C(=O)Nc1ccccc1	none
Cc1ccccc1OCC(=O)N/N=C/c1ccc([N+](=O)[O-])o1	TIM10 inh 41.6, tim10-1 inh 44.6 | tim10-1 conf 35.1 | tim10 confirm inactive
CN1C(=O)NC(=O)C1c1ccccc1 (stereo not drawn)	none (no result: TIM10 inh, tim10-1 inh, tim23-1 inh, SKKanGAS inh)
O=C(c1ccc(Cl)cc1[N+](=O)[O-])N(Cc1ccccc1)Cc1ccccc1	none (no result: PfHsp90 yeast 2)
Nc1ncnc2c1ncn2[C@@H]1O[C@H](CNC(=O)[C@@H]2CCC(=O)N2)[C@@H](O)[C@H]1O	none (no result: SKKanGAS inh)
Cc1cccc(-c2cc3c(N=O)c4ccccc4c-3n[nH]2)c1	none
CCC(/C=C1\Sc2ccc(OC)cc2N1CC)=C\c1sc2ccc(OC)cc2[n+]1CCCS(=O)(=O)[O-]	TIM10 inh 45, tim10-1 inh 50 | tim10-1 conf 43 | tim10 confirm inactive
Cc1ccccc1NC(=S)N/N=C/c1ccc(O)cc1O	none
Cc1ccnc(Nc2nc(-c3c(C)nc4sccn34)cs2)c1	TIM10 inh 45, tim10-1 inh 44 | tim10-1 conf inactive | tim10 confirm 32
CCC(=O)Nc1cccc(C(=O)c2ccccc2)c1	none
Cc1coc2c1C(=O)C(=O)c1c-2ccc2c1CCCC2(C)C	TIM10 inh 44, tim10-1 inh 48 | tim10-1 conf 38 | tim10 confirm 37
CC12CCC(C(=O)Nc3nc4ccc(Br)cc4s3)(OC1=O)C2(C)C (stereo not drawn)	TIM10 inh 47.8, tim10-1 inh 50.5 | tim10-1 conf 42.2 | tim10 confirm 31.8
COCC(=O)Nc1c(C(=O)Nc2ccc3c(c2)OCO3)oc2ccccc12	none
FC(F)Sc1ccc(NC(=S)NCC2CCCCC2)cc1	TIM10 inh 69, tim10-1 inh 71 | tim10-1 conf 60 | tim10 confirm 60
Cc1cccc(NC(=S)N/N=C/c2cccc(O)c2)c1C	none
FC(F)Sc1ccc(NC(=S)NC2CCCCC2)cc1	TIM10 inh 66, tim10-1 inh 65 (no result: PfHsp90 yeast 2) | tim10-1 conf 67 | tim10 confirm 62
Cc1cc(C)c2c(=O)n(CC(=O)Nc3ccc(Br)c(C)c3)sc2n1	TIM10 inh 66.6, tim10-1 inh 72.0 | tim10-1 conf 93.2 | tim10 confirm 93.9
CCOc1ccc(N2C(=O)CC(Sc3n[nH]c(-c4ccccc4)n3)C2=O)cc1 (stereo not drawn)	TIM10 inh 57, tim10-1 inh 51 | tim10-1 conf 53 | tim10 confirm 36
CC(C)C1C(c2ccccc2)NC(c2ccccc2)CC1(O)c1ccc(F)cc1 (stereo not drawn)	none
CCCNC(=S)Nc1ccc(Oc2ccccc2)cc1	TIM10 inh 42, tim10-1 inh 42 | tim10-1 conf inactive | tim10 confirm inactive
COc1cc(OC)cc(-c2sc3ccc(OC)cc3c2C#CC2(N)CCCCC2)c1	TIM10 inh 44.7, tim10-1 inh 43.6 (no result: SKKanGAS inh) | tim10-1 conf inactive | tim10 confirm inactive
Cn1c(O)c(N=NC(=O)C2COc3ccccc3O2)c2ccccc21 (stereo not drawn)	none
Cc1c(OCC(=O)NCCN2CCOCC2)ccc2c3c(c(=O)oc12)CCC3	none
O=C(O)c1ccc(Oc2cc(Oc3ccc(C(=O)O)cc3)cc([N+](=O)[O-])c2)cc1	none
CC1CCCN(C(=O)c2ccc([N+](=O)[O-])o2)C1 (stereo not drawn)	TIM10 inh 45.9, tim10-1 inh 56.9 | tim10-1 conf 40.2 | tim10 confirm 40.2
COc1ccc(-c2ccnc3nc(N4CCN(c5ccccc5)CC4)nn23)cc1	TIM10 inh 47, tim10-1 inh 43 (no result: PfHsp90 yeast 2) | tim10-1 conf 36 | tim10 confirm inactive
CCc1cccc(C)c1NC(=S)NCc1ccc2[nH]c(C)cc2c1	TIM10 inh 47.5, tim10-1 inh 50.8 | tim10-1 conf inactive | tim10 confirm 36.7
Clc1ccc(C2=CSC3=NCCN23)c(Cl)c1	none
COc1cccc(C(=O)OCC(=O)N2CCC(Cc3ccccc3)CC2)c1OC	none (no result: PfHsp90 yeast 2, SKKanGAS inh)
O=c1c(CN2CCN(Cc3ccccc3F)C(CCO)C2)coc2ccccc12 (stereo not drawn)	none
COc1ccccc1OCC(=O)N/N=C/C=C/c1ccc([N+](=O)[O-])o1	TIM10 inh 47.7, tim10-1 inh 67.0 | tim10-1 conf 83.7 | tim10 confirm 50.8
O=C(NC1CCCC1)c1cccc(Oc2ccccc2)c1	TIM10 inh 42, tim10-1 inh 46 | tim10-1 conf inactive | tim10 confirm 32
CC1CCN(c2ccccc2NC(=S)NC(=O)c2cccs2)CC1	TIM10 inh 48, tim10-1 inh 49, SKKanGAS inh 87 | tim10-1 conf 34 | tim10 confirm 38
CC(C)CC(=O)NC(=S)Nc1ccc(Cl)cn1	TIM10 inh 47, tim10-1 inh 43 | tim10-1 conf 38 | tim10 confirm 40
CCCC(=O)Nc1nc(C)c(-c2csc(Nc3ccc(Cl)cc3)n2)s1	none
CCOC(=O)c1cccc(NC(=O)Nc2cc(OC)ccc2OC)c1	TIM10 inh 40, tim10-1 inh 41 | tim10-1 conf inactive | tim10 confirm inactive
C/C(=N\NC(=S)NCc1ccccc1)c1ccc(Br)cc1	tim10-1 inh 49 | tim10-1 conf inactive | tim10 confirm 32
O=C(CN1CCN(CC(=O)Nc2ccc(F)cc2)CC1)NCC1(N2CCOCC2)CCCCC1	none (no result: SKKanGAS inh)
CCCC1CC(C)(c2csc(Nc3ccc(OCC)cc3)n2)OC1=O (stereo not drawn)	TIM10 inh 48.3, tim10-1 inh 40.4 | tim10-1 conf inactive | tim10 confirm 46.1
CN1CCN(c2ccccc2NC(=O)c2ccc(-c3ccc(Cl)cc3Cl)o2)CC1	TIM10 inh 46, tim10-1 inh 56 | tim10-1 conf 55 | tim10 confirm 48
Cc1cc(C(F)F)n2nc(C(=O)Nc3sc4c(c3C#N)CCC(C)C4)nc2n1 (stereo not drawn)	TIM10 inh 42, tim10-1 inh 57 (no result: PfHsp90 yeast 2) | tim10-1 conf 48 | tim10 confirm 42
Cc1cc(-c2nnc(-c3ccccc3)c(-c3ccccc3)n2)c(C)o1	TIM10 inh 52.0, tim10-1 inh 48.0 | tim10-1 conf 46.5 | tim10 confirm inactive
